Measurements as given in PubChem BioAssay (NCATS).
Inconclusive results are not listed. Calls of active or inactive are those of the source. Unless noted, calls come from the whole dose curve; as a rule, active = well fitted curve in the direction sought with a large enough effect; inconclusive = small, poorly fitted or top-dose-only effect, or another doubt; inactive = no such curve, though single readings can be large; an effect the other way counts as inactive or inconclusive.

How the values were obtained:
[1] = Cell Viability - Mesenchymal (AID 546); conditions: mesenchymal cells viability, qHTS; activity change, negative = cytotoxicity: at 91.7 µM (top of the series);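 note: cells exposed to compound for 40 hours before reading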; note: potency is the fitted concentration of half-maximal effect
In short: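 CellTiter-Glo luminescence (intracellular ATP, 20 min room temperature) after 40 hr compound exposure at 37 °C of 1000 glomerulus-derived human kidney mesenchymal cells/well; AC50 values obtained by fitting qHTS concentration-response data to the Hill equation.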

[2] = Cellular Toxicity (caspase-3) HepG2 (AID 654); note: potency is the fitted concentration of half-maximal effect;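 for caspase-3 activation: cells exposed to compound for 16 hours before reading; 0% = DMSO alone and 100% = caspase signal from 100 µM tamoxifen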
In short: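 Concentration-response AC50 values reflect caspase-3/7 induction in HepG2 cells after 16 hours of compound exposure, quantified by luminescence from liberated aminoluciferin and referenced to 100 uM tamoxifen as full stimulation.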

[3] = Cellular Toxicity (caspase-3) Jurkat (AID 655);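 note: cells exposed to compound for 16 h at 37 °C before reading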; note: potency is the fitted concentration of half-maximal effect
In short: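 qHTS in human Jurkat T-cell leukemia line: 16 hr compound treatment at 37 °C, caspase-3/7 activity measured by Caspase-Glo luminescence. AC50 derived from Hill equation.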

[4] = Cellular Toxicity (caspase-3) HUV-EC-C (AID 656)
In short: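 Concentration-dependent caspase 3/7 induction was assessed in HUV-EC-C cells exposed for 16 hours. Data scaled between DMSO and tamoxifen (100 uM) controls.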

[5] = Cellular Toxicity (caspase-3) SHSY5Y (AID 657);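 note: cells exposed to compound for 16 hours at 37 °C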
In short: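 Readout: caspase-cleaved peptide-aminoluciferin substrate driving luciferase light in SH-SY5Y neuroblastoma cells after 16 h treatment. Response normalized to DMSO and 10 uM staurosporine controls.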

[6] = Cellular Toxicity (caspase-3) BJ (AID 658);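 note: 0% = DMSO basal and 100% = 10 µM staurosporine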
In short: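 Caspase-Glo 3/7 luminescence, read 1 hr after reagent at room temperature, in normal BJ fibroblasts exposed 16 hours at 37 °C. AC50 values from Hill-equation concentration-response, scaled between DMSO basal and 10 uM staurosporine as 100%.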

[7] = Cellular Toxicity (caspase-3) MRC-5 (AID 659);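 note: 0% = DMSO basal and 100% = 10 µM staurosporine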
In short: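 Luminescent Caspase-Glo 3/7 read-out (1 h, room temperature) after a 16 h, 37 °C compound exposure of MRC-5 lung fibroblasts at 1500 cells/well. Concentration-response AC50 from Hill equation; 0% DMSO, 100% 10 uM staurosporine.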

[8] = Cellular Toxicity (caspase-3) SK-N-SH (AID 661); note: potency is the fitted concentration of half-maximal effect;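 for caspase-3 activation: 0% = DMSO basal and 100% = 10 µM staurosporine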
In short: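 Apoptosis readout in SK-N-SH neuroblastoma: Caspase-Glo 3/7 luminescence following 16 hr treatment in complete culture medium. Normalization used DMSO and 10 uM staurosporine controls.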

[9] = Cellular Toxicity (caspase-3) H-4-II-E (AID 663); conditions: H-4-II-E rat hepatoma, scaled: DMSO 0%, 100 µM tamoxifen 100%; at 92.2 µM (top of the series);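 note: cells exposed to compound for 16 hr before readout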
In short: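 Caspase 3/7 activation measured by luminescent aminoluciferin substrate cleavage after 16 hr compound treatment of H-4-II-E cells in complete medium. Increase normalized between DMSO (basal) and 100 uM tamoxifen (100%); Hill-equation AC50 from concentration-response.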

[10] = molecular target: 3',5'-cyclic-AMP phosphodiesterase 4B (Homo sapiens) (UniProt Q07343); assay: qHTS Assay for Inhibitors of PDE-IV (AID 607; active = well fitted activation curve with a large enough effect in the main read-out, with a control signal flat, not every such curve was filed as active; note: % of control where 0% means no effect)
In short: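 Cell-based read-out of cAMP via a modified cyclic nucleotide-gated channel and membrane potential dye (535/590 nm) in HEK293 cells expressing PDE4 endogenously. Compounds tested up to 22.9 uM final; 100 uM RO 20-1724 reference.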

3',5'-cyclic-AMP phosphodiesterase 4B (Homo sapiens), sequence (Q07343 whole entry, looked up): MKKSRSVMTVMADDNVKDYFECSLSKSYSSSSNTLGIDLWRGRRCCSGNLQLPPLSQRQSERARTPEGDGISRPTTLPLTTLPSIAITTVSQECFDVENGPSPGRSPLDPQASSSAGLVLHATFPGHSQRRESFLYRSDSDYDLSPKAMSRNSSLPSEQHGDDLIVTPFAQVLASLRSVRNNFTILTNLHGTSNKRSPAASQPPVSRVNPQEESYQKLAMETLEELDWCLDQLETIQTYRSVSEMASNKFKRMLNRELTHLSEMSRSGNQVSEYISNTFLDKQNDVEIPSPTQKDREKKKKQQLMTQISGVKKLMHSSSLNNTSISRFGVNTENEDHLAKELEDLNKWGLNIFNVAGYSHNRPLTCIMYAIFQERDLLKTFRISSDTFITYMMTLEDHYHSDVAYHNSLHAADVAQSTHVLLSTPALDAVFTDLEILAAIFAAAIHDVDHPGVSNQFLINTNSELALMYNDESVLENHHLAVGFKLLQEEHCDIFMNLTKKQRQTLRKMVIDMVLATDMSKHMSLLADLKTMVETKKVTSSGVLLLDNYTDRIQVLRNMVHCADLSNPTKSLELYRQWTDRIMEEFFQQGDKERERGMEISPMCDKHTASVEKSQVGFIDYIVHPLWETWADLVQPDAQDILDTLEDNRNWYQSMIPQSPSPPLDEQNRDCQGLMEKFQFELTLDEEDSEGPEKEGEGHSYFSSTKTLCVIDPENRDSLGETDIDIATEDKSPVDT

S=c1[nH]c2ccccc2s1
inactive: Potency [1] | Potency [2] | Potency [3] | outcome [4] | outcome [5] | outcome [6] | outcome [7] | Potency [8] | caspase-3 activation [9] 0.172%

CN(C)CCC(c1ccc(Cl)cc1)c1ccccn1 (stereo not given)
inactive: Potency [1] | Potency [2] | Potency [3] | outcome [4] | outcome [5] | outcome [6] | outcome [7] | Potency [8] | caspase-3 activation [9] 1.63%

Nc1ccc(O)c(C(=O)O)c1
inactive: Potency [1] | outcome [10] | Potency [2] | Potency [3] | outcome [4] | outcome [5] | outcome [6] | outcome [7] | Potency [8] | caspase-3 activation [9] -0.695%

NC(N)=NC(=O)c1nc(Cl)c(N2CCCCCC2)nc1N
inactive: outcome [10]

c1ccc(-c2ccccn2)nc1
inactive: outcome [10]

Cc1nc2sccn2c(=O)c1CCN1CCC(=C(c2ccccc2)c2ccc(F)cc2)CC1
inactive: outcome [10]

CN(C)c1ccc(C(=C2C=CC(=[N+](C)C)C=C2)c2ccccc2)cc1
active: Potency [1] 316 nM | Potency [2] 631 nM | Potency [8] 1000 nM | caspase-3 activation [9] -4.63%
inactive: outcome [10] | outcome [4]

c1ccc2sc(SSc3nc4ccccc4s3)nc2c1
inactive: Potency [1] | Potency [2] | Potency [3] | outcome [4] | outcome [5] | outcome [6] | outcome [7] | Potency [8] | caspase-3 activation [9] -0.551%

CC1(C)S[C@@H]2[C@H](NC(=O)[C@H](N)c3ccccc3)C(=O)N2[C@H]1C(=O)O
inactive: Potency [1] | Potency [2] | Potency [3] | outcome [4] | outcome [5] | outcome [6] | outcome [7] | Potency [8] | caspase-3 activation [9] 0.54%

c1cnc2c(c1)ccc1cccnc12
active: Potency [3] 6310 nM
inactive: Potency [1] | outcome [10] | Potency [2] | outcome [4] | outcome [5] | outcome [6] | outcome [7] | Potency [8]

C#C[C@]1(O)CC[C@H]2[C@@H]3CCc4cc(O)ccc4[C@H]3CC[C@@]21C
inactive: Potency [1] | Potency [2] | Potency [3] | outcome [4] | outcome [5] | outcome [6] | outcome [7] | Potency [8] | caspase-3 activation [9] 3.92%

Clc1ccccc1-c1nc(-c2ccncc2)no1
inactive: outcome [10]

NCCO
inactive: Potency [1] | Potency [2] | Potency [3] | outcome [4] | outcome [5] | outcome [6] | outcome [7] | Potency [8] | caspase-3 activation [9] -0.037%

CCCCCCCCCCCCCCCCCC(=O)O
inactive: Potency [1] | Potency [2] | Potency [3] | outcome [4] | outcome [5] | outcome [6] | outcome [7] | Potency [8] | caspase-3 activation [9] -0.546%

COc1cc(CNC(=O)CCCC/C=C/C(C)C)ccc1O
inactive: Potency [1] | Potency [2] | Potency [3] | outcome [4] | outcome [5] | outcome [6] | outcome [7] | Potency [8] | caspase-3 activation [9] 1.09%

Nc1ccc(O)c([N+](=O)[O-])c1
inactive: Potency [1] | Potency [2] | Potency [3] | outcome [4] | outcome [5] | outcome [6] | outcome [7] | Potency [8] | caspase-3 activation [9] 4.05%

CN1CCc2ccccc2Cc2[nH]c3ccccc3c2CC1
inactive: outcome [10]

Oc1ccccc1O
inactive: Potency [1] | outcome [10] | Potency [2] | Potency [3] | outcome [4] | outcome [6] | outcome [7] | Potency [8]

CN1CCC[C@H]1c1cccnc1
inactive: Potency [1] | Potency [2] | Potency [3] | outcome [4] | outcome [5] | outcome [6] | outcome [7] | Potency [8] | caspase-3 activation [9] -0.172%

Nc1ccc([N+](=O)[O-])cc1O
inactive: Potency [1] | Potency [2] | Potency [3] | outcome [4] | outcome [5] | outcome [6] | outcome [7] | Potency [8] | caspase-3 activation [9] 2.85%

O=C1CN(/N=C/c2ccc([N+](=O)[O-])o2)C(=O)N1
inactive: Potency [1] | Potency [2] | Potency [3] | outcome [4] | outcome [5] | outcome [6] | outcome [7] | Potency [8] | caspase-3 activation [9] -0.519%

COc1cc(/C=C/C(=O)CC(=O)/C=C/c2ccc(O)c(OC)c2)ccc1O
inactive: Potency [1] | Potency [2] | outcome [4] | outcome [5] | outcome [6] | Potency [8] | caspase-3 activation [9] 1.39%

CCCSc1ccc2nc(NC(=O)OC)[nH]c2c1
inactive: outcome [10]

CN(C)c1ccc(N=NS(=O)(=O)O)cc1
inactive: Potency [1] | Potency [2] | Potency [3] | outcome [4] | outcome [5] | outcome [6] | outcome [7] | Potency [8] | caspase-3 activation [9] 11.8%

Nc1nc2ccc([N+](=O)[O-])cc2s1
inactive: Potency [1] | Potency [2] | Potency [3] | outcome [4] | outcome [5] | outcome [6] | outcome [7] | Potency [8] | caspase-3 activation [9] -1.1%

O=C(O)/C=C\C(=O)O
inactive: Potency [1] | Potency [2] | Potency [3] | outcome [4] | outcome [5] | outcome [6] | outcome [7] | Potency [8] | caspase-3 activation [9] 0.648%

Fc1ccc(C(OCCCc2cnc[nH]2)c2ccc(F)cc2)cc1
inactive: outcome [10]

N=C1N=C(N)c2cc3ccccc3cc21
active: activity change, negative = cytotoxicity [1] -91.8% | Potency [8] 31600 nM | caspase-3 activation [9] 153%
